Results as given in PubChem BioAssay (NCATS).
Several values for one entry are separate records, joined by “and”; a condition that tells them apart may be missing. Equal entries are not always repeated. Records with an inconclusive call do not appear. Activity calls are given as the source filed them. Calls come from the whole dose curve; as a rule, active = well fitted curve in the direction sought with a large enough effect; inconclusive = small, poorly fitted or top-dose-only effect, or another doubt; inactive = no such curve, though single readings can be large; an effect the other way counts as inactive or inconclusive.

Columns and labels:
[1] = test system: W2; assay: qHTS profiling for inhibitors of Plasmodium falciparum proliferation (AID 504749);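 note: 0% = DMSO vehicle and full inhibition = artemisinin control; nearly all actives have a fitted effect of over 60% in size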; details: P. falciparum in erythrocytes, SYBR Green DNA, 72 h; series mostly up to 28.7 µM
Procedure, shortened: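 P. falciparum-infected erythrocytes (0.3% parasitemia, 2.5% hematocrit final) were exposed to compounds for 72 h at 37 C in 5% CO2, then lysed with SYBR Green buffer overnight at room temperature; parasite DNA fluorescence was normalized to artemisinin and DMSO controls.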

[2] = test system: CRL-7250; assay: Cytotoxic Profiling of Annotated Libraries Using Quantitative High-Throughput Screening (AID 1296008); details: Five cell lines viability, CellTiter-Glo ATP luminescence, 48-72 h; max response: hits give low values; note: nearly all actives have a fitted effect of over 60% in size; for max response: % is set by controls: 0 for no effect and ±100 for the full control effect
Procedure, shortened: (§1)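 Compounds were pin-transferred onto cells and incubated 48 or 72 hr at 37 degree Celsius, 95% humidity. CellTiter-Glo was added, plates sat 10 min at room temperature, then ATP-coupled luminescence was imaged as the viability read-out.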

[3] = test system: HEK293; assay: as above; details: Five cell lines viability, CellTiter-Glo ATP luminescence, 48-72 h; max response: hits give low values
Procedure, shortened: as §1

[4] = test system: HaCat; assay: as above; details: Five cell lines viability, CellTiter-Glo ATP luminescence, 48-72 h; max response: hits give low values
Procedure, shortened: as §1

[5] = test system: KB-3-1; assay: as above; details: Five cell lines viability, CellTiter-Glo ATP luminescence, 48-72 h; max response: hits give low values
Procedure, shortened: as §1

[6] = test system: NIH3T3; assay: as above; details: Five cell lines viability, CellTiter-Glo ATP luminescence, 48-72 h; max response: hits give low values
Procedure, shortened: as §1

[7] = test system: HACAT; assay: qHTS assay to identify novel small-molecules to repurpose for Merkel cell carcinoma treatment (AID 1296009); details: MCC and control cell lines, CellTiter-Glo viability, 72 h; at 44.8 µM (top of the series) unless noted; note: nearly all actives have a fitted effect of over 60% in size
Procedure, shortened: (§2)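 Cells exposed to NPC (8-point) and MIPE (11-point) compound dilutions for 72 hr at 37 degree celsius; viability read by CellTiter-Glo luminescence, normalized to no-cell and DMSO in-plate controls.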

[8] = test system: MCC-13; assay: as above; details: MCC and control cell lines, CellTiter-Glo viability, 72 h; series mostly up to 46 µM
Procedure, shortened: as §2

[9] = test system: MCC-26; assay: as above; details: MCC and control cell lines, CellTiter-Glo viability, 72 h; series mostly up to 46 µM
Procedure, shortened: as §2

[10] = test system: UISO; assay: as above; details: MCC and control cell lines, CellTiter-Glo viability, 72 h; series mostly up to 46 µM
Procedure, shortened: as §2

[11] = test system: WaGa; assay: as above; details: MCC and control cell lines, CellTiter-Glo viability, 72 h; series mostly up to 46 µM
Procedure, shortened: as §2

[12] = test system: C33A; assay: Primary qHTS to identify gynecologic anti-cancer compounds using libraries of approved drugs and bioactive compounds (AID 1345084); details: Gynecologic cancer cell panel viability, ATPlite luminescence, 48 h; series mostly up to 57.5 µM; note: % is set by controls: 0 for no effect and ±100 for the full control effect; nearly all actives have a fitted effect of over 55% in size
Procedure, shortened: (§3)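 Cytotoxicity screen measuring ATP content by luciferase luminescence. Each compound is applied at five concentrations for 48 h at 37 C with 5% CO2.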

[13] = test system: CAOV3; assay: as above; details: Gynecologic cancer cell panel viability, ATPlite luminescence, 48 h; series mostly up to 57.5 µM
Procedure, shortened: as §3

[14] = test system: CASKI; assay: as above; details: Gynecologic cancer cell panel viability, ATPlite luminescence, 48 h; series mostly up to 57.5 µM
Procedure, shortened: as §3

[15] = test system: Es-2; assay: as above; details: Gynecologic cancer cell panel viability, ATPlite luminescence, 48 h; series mostly up to 57.5 µM
Procedure, shortened: as §3

[16] = test system: HeLa; assay: as above; details: Gynecologic cancer cell panel viability, ATPlite luminescence, 48 h; series mostly up to 57.5 µM
Procedure, shortened: as §3

[17] = test system: MKL-1; assay: qHTS assay to identify novel small-molecules to repurpose for Merkel cell carcinoma treatment (AID 1296009); details: MCC and control cell lines, CellTiter-Glo viability, 72 h; series mostly up to 46 µM; note: nearly all actives have a fitted effect of over 60% in size
Procedure, shortened: as §2

[18] = test system: MKL-2; assay: as above; details: MCC and control cell lines, CellTiter-Glo viability, 72 h; series mostly up to 46 µM
Procedure, shortened: as §2

[19] = test system: HEK293T; assay: as above; details: MCC and control cell lines, CellTiter-Glo viability, 72 h; at 44.8 µM (top of the series) unless noted
Procedure, shortened: as §2

O=C1C(CCS(=O)c2ccccc2)C(=O)N(c2ccccc2)N1c1ccccc1 (centres undefined)
inactive: Potency [1] | max response [2] -1.85% | max response [3] -3.91% | outcome [4] | max response [5] 4.22% | max response [6] -2.37% | outcome [7] | Potency [8] | Potency [9] | Potency [10] | Potency [11] | Potency [12] | Potency [13] | Potency [14] | Potency [15] | Potency [16]

CCCCN1C[C@H](O)[C@@H](O)[C@H](O)[C@H]1CO
inactive: max response [2] -12.1% | max response [3] -7.96% | max response [4] -19.6% | max response [5] 15.3% | max response [6] -2.42% | Potency [8] | Potency [9] | Potency [17] | Potency [18] | Potency [10] | Potency [11] | Potency [12] | Potency [13] | Potency [14] | Potency [15] | Potency [16]

C[N+]12CCC(CC1)C(OC(=O)C(O)(c1ccccc1)c1ccccc1)C2 (centres undefined)
inactive: max response [2] 3.27% | max response [3] -6.95% | max response [4] -16.2% | max response [5] 1.71% | max response [6] 0.982% | Potency [8] | Potency [9] | Potency [17] | Potency [18] | Potency [10] | Potency [11] | Potency [12] | Potency [13] | Potency [14] | Potency [15] | Potency [16]

CCOc1ccc(NC(C)=O)cc1
inactive: Potency [1] | max response [2] -21.4% | max response [3] -5.15% | max response [4] -1.35% | max response [5] 8.88% | max response [6] -7.54% | Potency [8] | Potency [9] | Potency [17] | Potency [18] | Potency [10] | Potency [11] | Potency [12] | Potency [13] | Potency [14] | Potency [15] | Potency [16]

CC(CNC1CCCCC1)OC(=O)c1ccccc1 (centres undefined)
inactive: max response [2] -16.2% | max response [3] -47.9% | max response [4] -18.5% | max response [5] 3.78% | max response [6] 0.669% | Potency [8] | Potency [9] | Potency [17] | Potency [18] | Potency [10] | Potency [11] | Potency [12] | Potency [13] | Potency [14] | Potency [15] | Potency [16]

CC(=O)Nc1ccc(OCC(O)CNC(C)C)cc1 (centres undefined)
inactive: Potency [1] | max response [2] -5.23% | max response [3] 4.87% | outcome [4] | max response [5] -4.81% | max response [6] -0.995% | outcome [7] | Potency [8] | Potency [17] | Potency [18] | Potency [11] | Potency [12] | Potency [14] | Potency [15] | Potency [16]

O=C1[C@H](CC[C@H](O)c2ccc(F)cc2)[C@@H](c2ccc(O)cc2)N1c1ccc(F)cc1
inactive: max response [2] 1.5% | outcome [2] | max response [4] -6.94% and -19.1% | max response [5] -8.72% and 5.64% | max response [6] -18.6% and -29.1% | Potency [8] | Potency [9] | Potency [17] | Potency [18] | Potency [10] | Potency [12] | Potency [13] | Potency [14] | Potency [15] | Potency [16]

COc1ccc(CCN(C)CCCN2CCc3cc(OC)c(OC)cc3CC2=O)cc1OC
inactive: max response [2] -0.711% | outcome [3] | max response [4] -7.19% | max response [5] -10.8% | max response [6] 3.6% | outcome [19] | Potency [8] | Potency [17] | Potency [18] | Potency [10] | Potency [12] | Potency [13] | Potency [14] | Potency [15] | Potency [16]

COc1ccc(C(=O)c2ccccc2O)c(O)c1
inactive: outcome [2] | max response [3] -10.9% | max response [4] 4.59% | max response [5] -2.05% | max response [6] 1.03% | Potency [8] | Potency [9] | Potency [17] | Potency [18] | Potency [10] | Potency [11] | Potency [12] | Potency [13] | Potency [14] | Potency [15] | Potency [16]

OC1C(O)C(O)C(O)C(O)C1O (centres undefined)
inactive: Potency [1] | outcome [2] | max response [3] 2.94% | max response [4] 2.27% | max response [5] -8.66% | max response [6] -6.2% | Potency [8] | Potency [9] | Potency [17] | Potency [18] | Potency [10] | Potency [11] | Potency [12] | Potency [13] | Potency [14] | Potency [15] | Potency [16]

CCC(CC)(CC(=O)Nc1cccc(/C=C/c2nc(C3CCC3)cs2)c1)C(=O)O
inactive: Potency [1] | max response [2] 2.29% | max response [3] -8.39% | outcome [4] | max response [5] -22.9% | max response [6] 2.57% | outcome [7] | Potency [8] | Potency [9] | Potency [17] | Potency [10] | Potency [12] | Potency [14]

NS(=O)(=O)c1cc2c(cc1Cl)NC(CC1CCCC1)NS2(=O)=O (centres undefined)
inactive: max response [2] -2.46% | max response [3] -7.58% | max response [4] -5.14% | max response [5] 7.67% | max response [6] 2.98% | Potency [8] | Potency [9] | Potency [17] | Potency [18] | Potency [10] | Potency [11] | Potency [12] | Potency [13] | Potency [14] | Potency [15] | Potency [16]

NC(=S)N/N=C/c1cccnc1
inactive: max response [2] -6.1% | max response [3] -29.1% | max response [4] 1.46% | max response [5] 2.69% | max response [6] 1.77% | Potency [8] | Potency [9] | Potency [17] | Potency [18] | Potency [10] | Potency [11] | Potency [12] | Potency [13] | Potency [14] | Potency [15] | Potency [16]
